# Experiments:
# Test in all cases: DAPPL (digital affinity profiling via proximity ligation, sequencing); 10 mM Tris-HCl pH 7.5, 50 mM NaCl, 1 mM DTT, 4% glycerol, room temperature, 30 min; GST-TFs on glutathione beads, 16-mer random dsDNA library, 0.1% formaldehyde crosslink after washing; high values mean tight binding
# FLI1 = molecular target: T1, FLI1 (Homo sapiens, UniProt Q01543 1-452); details: protein: recombinant; tags: N-terminal GST; dsDNA, one strand shown
# T1 sequence: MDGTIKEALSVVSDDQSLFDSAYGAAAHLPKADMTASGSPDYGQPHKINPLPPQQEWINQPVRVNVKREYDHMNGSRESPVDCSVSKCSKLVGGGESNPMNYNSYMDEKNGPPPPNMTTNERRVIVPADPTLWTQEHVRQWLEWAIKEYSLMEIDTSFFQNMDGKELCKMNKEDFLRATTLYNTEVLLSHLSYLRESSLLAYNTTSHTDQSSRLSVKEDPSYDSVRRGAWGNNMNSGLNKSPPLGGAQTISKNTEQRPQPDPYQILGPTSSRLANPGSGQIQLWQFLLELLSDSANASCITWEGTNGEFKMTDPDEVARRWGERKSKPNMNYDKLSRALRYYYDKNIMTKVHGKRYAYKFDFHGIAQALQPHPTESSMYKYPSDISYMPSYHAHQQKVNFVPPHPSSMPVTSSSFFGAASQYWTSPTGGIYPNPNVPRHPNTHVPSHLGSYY
# How it was run: (§1)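 GST fusions of human transcription factors were expressed in yeast and captured with glutathione beads. Once given DNA barcodes and pooled alongside a tag-only sample, they were incubated for 30 min at room temperature with 200 nmole of a random double-stranded 16-mer DNA library in Tris/NaCl/DTT/glycerol buffer, then washed, crosslinked (0.1% formaldehyde), proximity-ligated, PCR-amplified and sequenced on an Illumina NextSeq500. The binding signal of each hexamer is its read frequency for a factor divided by its frequency for the tag-only sample.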
# ELK1 = molecular target: T2, ELK1 (Homo sapiens, UniProt P19419 1-428); details: protein: recombinant; tags: N-terminal GST; dsDNA, one strand shown
# T2 sequence: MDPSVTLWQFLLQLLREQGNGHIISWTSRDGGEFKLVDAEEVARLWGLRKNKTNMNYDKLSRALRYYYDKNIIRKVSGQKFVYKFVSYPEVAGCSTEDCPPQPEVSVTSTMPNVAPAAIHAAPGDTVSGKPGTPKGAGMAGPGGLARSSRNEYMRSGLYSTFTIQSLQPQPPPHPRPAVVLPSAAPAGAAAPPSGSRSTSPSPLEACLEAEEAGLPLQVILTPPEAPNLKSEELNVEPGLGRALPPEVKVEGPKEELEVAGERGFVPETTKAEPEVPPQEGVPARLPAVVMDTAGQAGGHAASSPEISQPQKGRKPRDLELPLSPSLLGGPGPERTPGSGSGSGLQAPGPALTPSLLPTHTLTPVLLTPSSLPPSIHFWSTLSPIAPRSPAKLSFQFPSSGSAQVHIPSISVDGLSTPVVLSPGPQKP
# How it was run: as §1
# GABPA = molecular target: T3, GABPA (Homo sapiens, UniProt Q06546 1-454); details: protein: recombinant; tags: N-terminal GST; dsDNA, one strand shown
# T3 sequence: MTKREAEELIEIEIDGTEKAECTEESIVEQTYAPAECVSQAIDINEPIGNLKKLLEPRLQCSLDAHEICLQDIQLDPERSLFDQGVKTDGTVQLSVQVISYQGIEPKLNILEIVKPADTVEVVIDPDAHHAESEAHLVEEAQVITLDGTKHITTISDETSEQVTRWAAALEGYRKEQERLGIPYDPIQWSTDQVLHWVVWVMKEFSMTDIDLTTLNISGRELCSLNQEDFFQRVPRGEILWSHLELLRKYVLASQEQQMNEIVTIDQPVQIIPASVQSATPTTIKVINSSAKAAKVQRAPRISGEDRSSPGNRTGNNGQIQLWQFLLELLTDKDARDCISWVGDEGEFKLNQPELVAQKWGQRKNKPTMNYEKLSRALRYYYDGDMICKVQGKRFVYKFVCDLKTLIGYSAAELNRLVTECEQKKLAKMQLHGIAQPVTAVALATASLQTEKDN
# How it was run: as §1
# ERG = molecular target: T4, ERG (Homo sapiens, UniProt P11308 1-479); details: protein: recombinant; tags: N-terminal GST; dsDNA, one strand shown
# T4 sequence: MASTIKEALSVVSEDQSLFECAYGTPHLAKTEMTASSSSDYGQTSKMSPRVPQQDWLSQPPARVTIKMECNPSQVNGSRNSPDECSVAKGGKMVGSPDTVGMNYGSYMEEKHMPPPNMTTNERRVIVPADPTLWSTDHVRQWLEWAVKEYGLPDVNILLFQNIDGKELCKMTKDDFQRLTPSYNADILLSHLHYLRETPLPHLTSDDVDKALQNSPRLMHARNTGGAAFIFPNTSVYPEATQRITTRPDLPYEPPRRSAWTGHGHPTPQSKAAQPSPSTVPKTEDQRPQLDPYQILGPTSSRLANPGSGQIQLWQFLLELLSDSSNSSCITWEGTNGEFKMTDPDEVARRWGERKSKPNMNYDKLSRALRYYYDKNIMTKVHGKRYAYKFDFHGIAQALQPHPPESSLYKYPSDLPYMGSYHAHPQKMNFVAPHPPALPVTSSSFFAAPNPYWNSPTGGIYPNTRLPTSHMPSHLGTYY
# How it was run: as §1
# ELF1 = ELF1 (Homo sapiens, UniProt P32519 1-619); details: protein: recombinant; tags: N-terminal GST; dsDNA, one strand shown
# How it was run: as §1
# EHF = molecular target: T5, EHF (Homo sapiens, UniProt Q9NZC4 1-300); details: protein: recombinant; tags: N-terminal GST; dsDNA, one strand shown
# T5 sequence: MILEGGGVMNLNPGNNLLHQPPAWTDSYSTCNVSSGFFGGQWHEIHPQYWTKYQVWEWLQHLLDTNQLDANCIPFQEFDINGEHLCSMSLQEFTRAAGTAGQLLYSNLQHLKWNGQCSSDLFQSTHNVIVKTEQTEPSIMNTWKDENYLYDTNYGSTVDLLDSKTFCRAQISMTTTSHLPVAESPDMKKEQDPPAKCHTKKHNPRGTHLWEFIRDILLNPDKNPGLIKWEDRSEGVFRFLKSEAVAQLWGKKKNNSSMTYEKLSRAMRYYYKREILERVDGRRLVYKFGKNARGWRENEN
# How it was run: as §1
# SPI1 = SPI1 (Homo sapiens, UniProt P17947 1-270); details: protein: recombinant; tags: N-terminal GST; dsDNA, one strand shown
# How it was run: as §1
# SPIB = SPIB (Homo sapiens, UniProt Q01892 1-262); details: protein: recombinant; tags: N-terminal GST; dsDNA, one strand shown
# How it was run: as §1
# ELK3 = molecular target: T6, ELK3 (Homo sapiens, UniProt P41970 1-407); details: protein: recombinant; tags: N-terminal GST; dsDNA, one strand shown
# T6 sequence: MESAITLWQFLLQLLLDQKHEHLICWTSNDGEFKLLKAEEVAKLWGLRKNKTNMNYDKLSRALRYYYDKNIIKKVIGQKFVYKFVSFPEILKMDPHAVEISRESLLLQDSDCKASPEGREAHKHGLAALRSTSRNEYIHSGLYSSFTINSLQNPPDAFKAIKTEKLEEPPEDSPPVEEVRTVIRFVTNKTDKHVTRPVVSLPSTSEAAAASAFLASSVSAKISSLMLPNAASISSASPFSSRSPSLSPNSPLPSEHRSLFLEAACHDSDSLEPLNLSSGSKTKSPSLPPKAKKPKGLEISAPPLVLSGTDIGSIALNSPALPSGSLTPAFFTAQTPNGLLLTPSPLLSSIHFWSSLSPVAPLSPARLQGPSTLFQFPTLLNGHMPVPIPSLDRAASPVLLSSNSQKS
# How it was run: as §1
# FEV = molecular target: T7, FEV (Homo sapiens, UniProt Q99581 1-238); details: protein: recombinant; tags: N-terminal GST; dsDNA, one strand shown
# T7 sequence: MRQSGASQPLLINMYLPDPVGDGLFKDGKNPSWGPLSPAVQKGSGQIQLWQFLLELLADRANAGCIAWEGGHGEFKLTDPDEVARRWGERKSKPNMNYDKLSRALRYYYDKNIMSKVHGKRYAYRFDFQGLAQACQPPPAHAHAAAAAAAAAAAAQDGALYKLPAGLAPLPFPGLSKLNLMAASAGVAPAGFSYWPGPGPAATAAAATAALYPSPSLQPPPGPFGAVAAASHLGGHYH
# How it was run: as §1
# ETV5 = ETV5 (Homo sapiens, UniProt P41161 1-510); details: protein: recombinant; tags: N-terminal GST; dsDNA, one strand shown
# How it was run: as §1
# HSF1 = HSF1 (Homo sapiens, UniProt Q00613 1-529); details: protein: recombinant; tags: N-terminal GST; chain copies: 3; dsDNA, one strand shown
# How it was run: as §1
# SPIC = molecular target: T8, SPIC (Homo sapiens, UniProt Q8N5J4 1-248); details: protein: recombinant; tags: N-terminal GST; dsDNA, one strand shown
# T8 sequence: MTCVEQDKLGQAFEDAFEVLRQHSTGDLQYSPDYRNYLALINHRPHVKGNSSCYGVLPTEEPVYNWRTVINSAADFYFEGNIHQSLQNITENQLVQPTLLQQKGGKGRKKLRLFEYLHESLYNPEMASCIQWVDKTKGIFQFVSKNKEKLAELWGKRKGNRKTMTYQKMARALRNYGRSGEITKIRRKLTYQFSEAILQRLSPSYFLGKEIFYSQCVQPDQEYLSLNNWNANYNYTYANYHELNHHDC
# How it was run: as §1
# ELF4 = ELF4 (Homo sapiens, UniProt Q99607 1-663); details: protein: recombinant; tags: N-terminal GST; dsDNA, one strand shown
# How it was run: as §1
# ELK4 = molecular target: T9, ELK4 (Homo sapiens, UniProt P28324-2 1-405); details: protein: recombinant; tags: N-terminal GST; dsDNA, one strand shown
# T9 sequence: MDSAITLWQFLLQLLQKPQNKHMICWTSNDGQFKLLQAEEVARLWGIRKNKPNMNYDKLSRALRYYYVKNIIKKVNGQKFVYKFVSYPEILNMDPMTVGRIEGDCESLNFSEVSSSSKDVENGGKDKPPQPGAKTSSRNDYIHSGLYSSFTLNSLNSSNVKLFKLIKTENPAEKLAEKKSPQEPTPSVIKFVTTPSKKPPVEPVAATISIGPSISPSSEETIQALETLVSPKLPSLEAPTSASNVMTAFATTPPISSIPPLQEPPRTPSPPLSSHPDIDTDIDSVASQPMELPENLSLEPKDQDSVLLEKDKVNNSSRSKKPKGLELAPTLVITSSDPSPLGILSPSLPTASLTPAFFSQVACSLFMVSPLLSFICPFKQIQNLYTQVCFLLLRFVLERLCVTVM
# How it was run: as §1
# ETV2 = molecular target: T10, ETV2 (Homo sapiens, UniProt O00321 1-342); details: protein: recombinant; tags: N-terminal GST; dsDNA, one strand shown
# T10 sequence: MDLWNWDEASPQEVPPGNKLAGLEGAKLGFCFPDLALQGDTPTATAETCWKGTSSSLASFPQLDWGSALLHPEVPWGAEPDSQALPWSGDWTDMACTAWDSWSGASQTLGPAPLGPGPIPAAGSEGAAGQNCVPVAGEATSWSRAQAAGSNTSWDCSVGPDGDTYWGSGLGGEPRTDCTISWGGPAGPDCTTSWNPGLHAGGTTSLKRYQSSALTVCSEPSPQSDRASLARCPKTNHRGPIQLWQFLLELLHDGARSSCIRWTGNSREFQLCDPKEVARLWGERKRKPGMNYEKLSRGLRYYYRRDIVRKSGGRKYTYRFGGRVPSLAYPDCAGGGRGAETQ
# How it was run: as §1
# ELF3 = molecular target: T11, ELF3 (Homo sapiens, UniProt P78545 1-371); details: protein: recombinant; tags: N-terminal GST; dsDNA, one strand shown
# T11 sequence: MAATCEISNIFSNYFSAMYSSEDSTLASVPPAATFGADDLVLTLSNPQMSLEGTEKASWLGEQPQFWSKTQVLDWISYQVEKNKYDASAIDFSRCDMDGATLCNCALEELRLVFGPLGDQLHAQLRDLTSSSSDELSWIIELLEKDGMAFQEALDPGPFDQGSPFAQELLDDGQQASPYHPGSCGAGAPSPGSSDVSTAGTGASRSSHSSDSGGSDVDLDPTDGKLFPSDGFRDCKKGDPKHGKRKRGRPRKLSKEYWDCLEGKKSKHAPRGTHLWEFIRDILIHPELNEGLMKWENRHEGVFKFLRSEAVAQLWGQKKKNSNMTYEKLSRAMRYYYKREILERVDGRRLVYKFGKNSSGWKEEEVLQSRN
# How it was run: as §1
# CRX = CRX (Homo sapiens, UniProt O43186 1-299); details: protein: recombinant; tags: N-terminal GST; dsDNA, one strand shown
# How it was run: as §1
# ETV1 = ETV1 (Homo sapiens, UniProt P50549 1-477); details: protein: recombinant; tags: N-terminal GST; dsDNA, one strand shown
# How it was run: as §1
# Chain of ETV1 (P50549 whole entry): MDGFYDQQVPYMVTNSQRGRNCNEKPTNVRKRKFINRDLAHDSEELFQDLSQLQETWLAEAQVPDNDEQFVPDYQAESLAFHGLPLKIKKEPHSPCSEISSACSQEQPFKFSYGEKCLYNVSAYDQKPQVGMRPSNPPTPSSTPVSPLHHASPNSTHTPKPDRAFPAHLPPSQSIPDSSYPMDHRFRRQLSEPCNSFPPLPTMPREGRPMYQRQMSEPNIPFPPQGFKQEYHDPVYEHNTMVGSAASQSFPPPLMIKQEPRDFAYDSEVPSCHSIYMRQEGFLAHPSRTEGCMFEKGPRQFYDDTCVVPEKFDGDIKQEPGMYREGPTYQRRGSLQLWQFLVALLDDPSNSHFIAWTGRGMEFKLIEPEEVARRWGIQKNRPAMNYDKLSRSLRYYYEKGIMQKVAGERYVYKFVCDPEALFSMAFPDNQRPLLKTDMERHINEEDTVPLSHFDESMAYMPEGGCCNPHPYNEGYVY
# Chain of HSF1 (Q00613 whole entry): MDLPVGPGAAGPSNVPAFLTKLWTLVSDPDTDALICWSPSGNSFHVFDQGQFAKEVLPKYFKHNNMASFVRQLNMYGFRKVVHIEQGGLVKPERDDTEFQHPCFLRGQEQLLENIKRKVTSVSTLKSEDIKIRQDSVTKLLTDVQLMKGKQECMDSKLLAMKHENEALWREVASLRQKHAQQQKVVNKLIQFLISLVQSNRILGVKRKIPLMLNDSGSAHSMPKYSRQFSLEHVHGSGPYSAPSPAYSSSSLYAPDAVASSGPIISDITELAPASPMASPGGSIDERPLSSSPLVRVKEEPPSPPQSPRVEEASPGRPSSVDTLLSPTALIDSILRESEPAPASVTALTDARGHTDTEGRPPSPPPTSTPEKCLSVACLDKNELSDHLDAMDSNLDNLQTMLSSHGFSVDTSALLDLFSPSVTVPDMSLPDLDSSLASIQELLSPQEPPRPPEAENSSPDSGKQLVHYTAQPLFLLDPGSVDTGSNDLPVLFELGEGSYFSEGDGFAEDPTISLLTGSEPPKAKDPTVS
# Chain of CRX (O43186 whole entry): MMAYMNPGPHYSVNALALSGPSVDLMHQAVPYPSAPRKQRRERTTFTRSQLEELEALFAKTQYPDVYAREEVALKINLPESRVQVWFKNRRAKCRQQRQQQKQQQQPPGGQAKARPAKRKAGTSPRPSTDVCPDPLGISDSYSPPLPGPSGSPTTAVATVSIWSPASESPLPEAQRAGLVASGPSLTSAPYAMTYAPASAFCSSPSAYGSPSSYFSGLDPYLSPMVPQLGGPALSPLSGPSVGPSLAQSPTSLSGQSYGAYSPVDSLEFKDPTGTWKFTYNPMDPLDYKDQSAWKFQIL
# Chain of SPIB (Q01892 whole entry): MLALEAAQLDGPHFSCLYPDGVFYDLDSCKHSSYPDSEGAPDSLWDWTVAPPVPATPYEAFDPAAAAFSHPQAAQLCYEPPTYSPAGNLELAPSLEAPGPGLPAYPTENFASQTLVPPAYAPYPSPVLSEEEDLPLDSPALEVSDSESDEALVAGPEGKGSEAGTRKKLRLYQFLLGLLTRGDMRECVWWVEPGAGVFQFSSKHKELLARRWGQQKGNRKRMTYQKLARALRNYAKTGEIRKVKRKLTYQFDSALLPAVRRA
# Chain of ELF4 (Q99607 whole entry): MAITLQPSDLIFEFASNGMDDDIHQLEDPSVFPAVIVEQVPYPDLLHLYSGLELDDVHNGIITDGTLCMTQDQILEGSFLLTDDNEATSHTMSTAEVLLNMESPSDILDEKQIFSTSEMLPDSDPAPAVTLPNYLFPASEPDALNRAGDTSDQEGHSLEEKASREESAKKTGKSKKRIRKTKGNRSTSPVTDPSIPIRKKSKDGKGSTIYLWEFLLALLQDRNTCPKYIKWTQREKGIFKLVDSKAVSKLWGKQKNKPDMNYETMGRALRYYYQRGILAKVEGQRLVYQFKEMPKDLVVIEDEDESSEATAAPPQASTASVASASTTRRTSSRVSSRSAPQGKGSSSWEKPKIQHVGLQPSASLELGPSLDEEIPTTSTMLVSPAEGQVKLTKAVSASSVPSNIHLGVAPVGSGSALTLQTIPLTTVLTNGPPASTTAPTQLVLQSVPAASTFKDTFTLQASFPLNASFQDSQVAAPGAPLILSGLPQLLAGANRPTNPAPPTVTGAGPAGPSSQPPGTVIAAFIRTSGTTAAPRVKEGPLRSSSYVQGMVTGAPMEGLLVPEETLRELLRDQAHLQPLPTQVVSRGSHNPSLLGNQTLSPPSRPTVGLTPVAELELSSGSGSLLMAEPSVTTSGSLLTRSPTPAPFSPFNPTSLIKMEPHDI
# Chain of ETV5 (P41161 whole entry): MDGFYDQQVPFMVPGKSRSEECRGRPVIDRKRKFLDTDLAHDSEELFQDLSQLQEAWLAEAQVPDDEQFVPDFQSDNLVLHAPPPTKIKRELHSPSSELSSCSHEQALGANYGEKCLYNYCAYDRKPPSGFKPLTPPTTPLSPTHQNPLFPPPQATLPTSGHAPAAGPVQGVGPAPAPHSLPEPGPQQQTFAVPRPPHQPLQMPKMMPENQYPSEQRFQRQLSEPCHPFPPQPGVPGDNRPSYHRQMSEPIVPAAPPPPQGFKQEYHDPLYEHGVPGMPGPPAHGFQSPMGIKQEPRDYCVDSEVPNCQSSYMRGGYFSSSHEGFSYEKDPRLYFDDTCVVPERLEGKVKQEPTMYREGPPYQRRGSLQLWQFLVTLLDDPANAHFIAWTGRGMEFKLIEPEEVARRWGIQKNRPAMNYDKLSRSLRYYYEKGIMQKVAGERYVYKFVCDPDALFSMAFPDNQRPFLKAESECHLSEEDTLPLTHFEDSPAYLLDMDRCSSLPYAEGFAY
# Chain of ELF1 (P32519 whole entry): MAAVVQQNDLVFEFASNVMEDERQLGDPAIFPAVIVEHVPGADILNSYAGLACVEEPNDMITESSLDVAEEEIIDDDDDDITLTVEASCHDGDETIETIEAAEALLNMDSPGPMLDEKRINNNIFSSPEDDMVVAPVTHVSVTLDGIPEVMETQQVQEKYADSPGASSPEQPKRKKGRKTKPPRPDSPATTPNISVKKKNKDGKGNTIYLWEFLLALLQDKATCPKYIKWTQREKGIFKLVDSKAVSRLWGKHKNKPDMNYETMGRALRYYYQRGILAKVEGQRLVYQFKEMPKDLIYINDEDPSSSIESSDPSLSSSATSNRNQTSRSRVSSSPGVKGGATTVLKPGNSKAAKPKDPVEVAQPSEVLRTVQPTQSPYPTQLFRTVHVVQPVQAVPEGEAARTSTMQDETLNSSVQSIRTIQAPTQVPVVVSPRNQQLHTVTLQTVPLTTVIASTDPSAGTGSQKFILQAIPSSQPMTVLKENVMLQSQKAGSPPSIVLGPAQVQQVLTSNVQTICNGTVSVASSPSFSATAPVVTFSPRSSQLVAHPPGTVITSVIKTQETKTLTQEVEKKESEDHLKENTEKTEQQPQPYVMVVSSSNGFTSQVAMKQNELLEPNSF
sequence,measurement,setting,value
AACCTA,binding signal,FLI1,"1.03 fold enrichment (6-mer frequency, TF over GST control)"
same,binding signal,ELK1,"1.08 fold enrichment (6-mer frequency, TF over GST control)"
same,binding signal,GABPA,"1.1 fold enrichment (6-mer frequency, TF over GST control)"
same,binding signal,ERG,"1.01 fold enrichment (6-mer frequency, TF over GST control)"
same,binding signal,ELF1,"1.1 fold enrichment (6-mer frequency, TF over GST control)"
same,binding signal,EHF,"1.11 fold enrichment (6-mer frequency, TF over GST control)"
same,binding signal,SPI1,"1.08 fold enrichment (6-mer frequency, TF over GST control)"
same,binding signal,SPIB,"1.1 fold enrichment (6-mer frequency, TF over GST control)"
same,binding signal,ELK3,"1.1 fold enrichment (6-mer frequency, TF over GST control)"
same,binding signal,FEV,"1.08 fold enrichment (6-mer frequency, TF over GST control)"
same,binding signal,ETV5,"1.03 fold enrichment (6-mer frequency, TF over GST control)"
same,binding signal,HSF1,"1.18 fold enrichment (6-mer frequency, TF over GST control)"
same,binding signal,SPIC,"1.03 fold enrichment (6-mer frequency, TF over GST control)"
same,binding signal,ELF4,"1.15 fold enrichment (6-mer frequency, TF over GST control)"
same,binding signal,ELK4,"1.07 fold enrichment (6-mer frequency, TF over GST control)"
same,binding signal,ETV2,"1.27 fold enrichment (6-mer frequency, TF over GST control)"
same,binding signal,ELF3,"1.16 fold enrichment (6-mer frequency, TF over GST control)"
same,binding signal,CRX,"1.2 fold enrichment (6-mer frequency, TF over GST control)"
same,binding signal,ETV1,"1.1 fold enrichment (6-mer frequency, TF over GST control)"

# From PMC7862700, “An all-to-all approach to the identification of sequence-specific readers for epigenetic DNA modifications on cytosine”
